In PubChem BioAssay AID493201 (National Center for Advancing Translational Sciences (NCATS), 2011):
Records with an inconclusive call do not appear. Where a call stands in place of a potency, no number is given. Active and inactive are the calls of the source. Calls follow the shape of the dose curve; as a rule, active = well fitted activation curve with a large enough effect; inconclusive = small, poorly fitted or top-dose-only effect; inactive = no such curve, though single readings can be large or run the other way.

Test: qHTS Assay for Identifying a Potential Treatment of Ataxia-Telangiectasia: Secondary assay (no NCS) hit validation;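 also: phosphorylated KAP1 signal as a proxy for ATM-like kinase activity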
Conditions: A-T patient fibroblasts, AlphaLISA, no DNA damage added, 90 min; series mostly up to 76.9 µM
Description: NIH Chemical Genomics Center [NCGC]
NIH Molecular Libraries Probe Centers Network [MLPCN]
Assay Submitter (PI): Wei Zheng and Yosef Shiloh
Ataxia-telangiectasia (A-T) is a devastating and progressive disease for which, there is no cure. Although A-T is a multisystem disease, it is stereotyped characterized by its neurological symptoms such as truncal ataxia, due to cerebellar cortical degeneration of the Purkinje and granule cells. Other symptoms of A-T are telangiectasias (dilated blood vessels), primary immunodeficiency, marked sensitivity to ionizing radiation (IR), chromosomal instability and predisposition to cancer.
The underlying genetic cause of A-T is null mutations in the ATM (A-T mutated) gene. ATM is a nuclear serine/threonine kinase that functions as a master regulator of the cellular responses to double strand breaks (DSBs) in the DNA. Upon activation by DSBs, ATM phosphorylates a plethora of downstream targets, including KAP-1 on […]. KAP-1 phosphorylation occurs shortly in response to DSBs and mediates global chromatin relaxation, which facilitates DSB repair. To screen for small molecules that will compensate for the loss of ATM in cells derived from A-T patients, we monitored KAP-1 phosphorylation as a readout for ATM-like activity using an AlphaLISA assay. This secondary assay omits NCS, which creates double-stranded DNA breaks.
Step,Parameter,Value,Description
1. Cell Plating, 3 ul, 500 cells/well in OPTI-MEM, 1% FBS, 1% Pen/Strep
3. Library compounds, 23 nl, 76.7 - 0.61uM dilution series final concentration
4. Incubation, 60 min, 37C, 5% CO2, 95% humidity
6. Incubation, 30 min, 37C, 5% CO2, 95% humidity
7. Reagent, 1 ul, Premixed detection reagents and lysis buffer
8. Reagent, 1 ul, 0.6% Antifoam A
9. Incubation, 6 hr, 25C, 95% humidity
10. Readout, EnVision, EnVision plate reader. AlphaScreen 1536-well protocol
Cells were plated using medium-binding white solid-bottom tissue culture treated Kalypsys plates. Multidrop dispense of 3 uL of F2112 (hTERT immortalized A-T patient fibroblast cells). Detection reagent and lysis buffer was 3.75nM Rab-a-pKAP1 antibody bound to 75 ng/ul AlphaScreen SA donor bead, 3.75 nM Biot-M-a-KAP1 antibody bound to AlphaLISA protein A acceptor bead, 0.5x protease inhibitor cocktail and 0.25x PerkinElmer lysis buffer. EnVision protocol for 1536-well AlphaScreen read (30ms excitation, 100ms read), about 10 min/plate.
Potency is read from the fitted curve at half-maximal effect.

| SMILES | Potency |
| --- | --- |
| CN1CCN(c2ccc([N+](=O)[O-])c3no[n+]([O-])c23)CC1 | inactive |
| Cc1ccc(C)c(NP(=O)(Oc2ccccc2)Oc2ccccc2)c1 | inactive |
| CC(C)c1ccc(-n2c(O)c(C=NC(CCS(C)=O)C(=O)O)c(=O)[nH]c2=S)cc1 (stereo not drawn) | inactive |
| CCc1ccc(N2C(=O)NC(=O)/C(=C\C=C\c3ccco3)C2=O)cc1 | inactive |
| CCN(CC)S(=O)(=O)c1cccc(N=Nc2c(O)n(CC)c(=S)n(CC)c2=O)c1 | 18.4 µM (active) |
| O=C1Nc2ccccc2C1Cc1nc2ccccc2c(=O)n1-c1ccccc1 (stereo not drawn) | inactive |
| COC(=O)C1=C(c2ccc(OCc3ccccc3)cc2)C[C@@H]2CC[C@H]1N2C(=O)NCc1cccc(C(F)(F)F)c1 | 4.12 µM (active) |
| CCCCC(=O)N/N=C/c1c(O)n(CCC2=CCCCC2)c(=O)[nH]c1=O | 14.6 µM (active) |
| Cc1cccc(N2C(=O)NC(=O)/C(=C\C=C\c3ccco3)C2=O)c1 | inactive |
| Cc1nc2ccccc2c(=O)n1-c1ccc(F)cc1F | inactive |
| Cc1cc(O)c2c(c1)C(=O)C13C(=C2O)C(=O)[C@H]2[C@@H](O)[C@@H]1[C@H]1[C@H](O)[C@@H]3C(=O)C3=C(O)c4c(O)cc(C)cc4C(=O)C312 (stereo partly drawn) | inactive |
| CCN(CC)S(=O)(=O)c1ccc(C(=O)NC2CN3CCC2CC3)cc1 (stereo not drawn) | inactive |
| CCN1C(=O)N(CC)C(=O)C2(Cc3ccccc3N3CCN(c4ccccc4)CC32)C1=O (stereo not drawn) | inactive |
| CC1(C)C[C@H]2C=C(C=O)[C@]3(C=O)C[C@]3(C)[C@H]2C1 | inactive |
| CN1CCCC(C(O)(c2ccccc2)c2ccccc2)C1 (stereo not drawn) | inactive |
| S=c1[nH]nc(Cn2c(-c3ccccn3)nc3ccccc32)n1-c1ccc2c(c1)OCCO2 | 41.2 µM (active) |
| C/C=C/c1ccc2c(c1)OCO2 | inactive |
| Cc1ccc(-n2c(O)c(C=NCC3CCCO3)c(=O)[nH]c2=O)c(C)c1 (stereo not drawn) | inactive |
